“And” between values parts separate entries of the source, which are not always exact repeats. Equal entries are not always repeated. Records with an inconclusive call do not appear. The source made the active and inactive calls. Unless noted, calls come from the whole dose curve; as a rule, active = well fitted curve in the direction sought with a large enough effect; inconclusive = small, poorly fitted or top-dose-only effect, or another doubt; inactive = no such curve, though single readings can be large; an effect the other way counts as inactive or inconclusive.
Experiments:
[1] = Cellular Toxicity (caspase-3) N2a (AID 665);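 note: compound exposure lasted 16 h at 37 °C before readout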
Summary of the method: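 Caspase-3/7 activation, measured as increased luminescence from aminoluciferin release, is quantified in mouse N2a cells exposed to compounds for 16 h. Values are normalized to DMSO and 10 uM staurosporine, with AC50 derived by Hill modelling.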

[2] = Cellular Toxicity (caspase-3) NIH 3T3 (AID 666);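 note: caspase signal read after 16 h compound exposure; 0% = DMSO basal and 100% = 100 µM tamoxifen stimulation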
Summary of the method: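 Cells were plated at 1000 per well and incubated 5 hr at 37°C, then compound was added for 16 hr. Caspase-Glo 3/7 reagent followed for 20 min at room temperature before luminescence was read.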

[3] = Cellular Toxicity (caspase-3) Renal Proximal Tubule (AID 667);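 note: cells exposed to compound for 16 hours at 37 °C before detection; 0% = DMSO basal and 100% = 10 µM staurosporine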
Summary of the method: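 Caspase 3/7 activation measured by luminescent aminoluciferin release in primary rat proximal tubule cells after 16 hr compound exposure at 37 °C. AC50 from Hill-fitted concentration-response, scaled between DMSO and 10 uM staurosporine.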

[4] = target: Cytochrome P450 3A4 (Homo sapiens) (UniProt P08684); assay: qHTS Assay for Inhibitors and Substrates of Cytochrome P450 3A4 (AID 884); note: nearly all actives have a fitted effect of over 50% in size; note: potency is the fitted concentration of half-maximal effect
Summary of the method: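 Luminescent readout of luciferin produced by CYP3A4 (20 nM) dealkylation of Luciferin-PPXE, 25 uM (its KM). NADPH-driven reaction ran 60 min at RT after 10 min compound preincubation; data scaled to 57 uM ketoconazole as 100% inhibition.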

[5] = target: Cytochrome P450 3A4 (Homo sapiens) (UniProt P08684); assay: qHTS Assay for Activators of Cytochrome P450 3A4 (AID 885); note: nearly all actives have a fitted effect of over 65% in size; note: potency is the fitted concentration of half-maximal effect
Summary of the method: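 Luminescent readout of luciferin formed from 25 uM Luciferin-PPXE (KM level) by 20 nM CYP3A4 in 200 mM KPO4, with 60 min NADPH-driven reaction at room temperature after 10 min compound exposure. Ketoconazole (57 uM) defined 100% inhibition.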

[6] = Confirmation and Secondary Assay for Modulators of Hemoglobin Beta Chain Splicing at IVS2 654 locus (AID 910);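 note: HeLa cells stably carrying EGFP split by mutant beta-globin IVS2-654 intron; % of control where 0% means no effect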
Summary of the method: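 HeLa cells stably expressing EGFP interrupted by β-globin IVS2-654 intron, seeded overnight in Opti-MEM/2% FCS, then treated 2 days at 37 °C. Restored splicing read as total peak GFP intensity per well by laser scanning cytometry (488 nm excitation, 500–520 nm emission); 500 nM antisense PNA as control.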

[7] = Cell Viability - LYMP2-001 (AID 921); note: nearly all actives have a fitted effect of over 70% in size; note: potency is the fitted concentration of half-maximal effect
Summary of the method: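 Cellular ATP loss read by luciferase luminescence after 24 h compound exposure at 37 C in complete medium. LYMP2-001 lymphoblastoid cells, 2500/well; qHTS concentration-response data fitted with Hill equation for AC50.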

[8] = Confirmation and Secondary Assay for Modulators of Hemoglobin Beta Chain Splicing at IVS2 705 locus (AID 930);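 note: HeLa cells stably expressing the EGFP-705 splicing reporter; GFP fluorescence per well restored by corrected splicing of the IVS2-705 intron in EGFP; series mostly up to about 46 µM; % of control where 0% means no effect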
Summary of the method: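 HeLa EGFP-705 reporter; 500 cells/well, o/n 37C 5% CO2; cpd 2 d; 488 ex/500-520 em laser scan; total peak GFP intensity/well. Ref: 500 nM […] antisense PNA.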

[9] = MultiTox-Fluor Cytotoxicity Assay - LYMP1-001 - Dead Cells (AID 946); note: potency is the fitted concentration of half-maximal effect
Summary of the method: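 Cytotoxicity as increased dead-cell protease fluorescence (bis-AAF-R110, 485/520 nm), read 60 min after MultiTox-Fluor reagent. Human lymphoblastoid line exposed 16 h; Hill-fitted AC50, with DMSO as 0% and 15 uM tetraoctylammonium bromide as 100%.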

[10] = MultiTox-Fluor Cytotoxicity Assay - LYMP1-001 - Live Cells (AID 947); note: potency is the fitted concentration of half-maximal effect
[11] = target: Guanine nucleotide-binding protein G(i) subunit alpha-1 (Homo sapiens) (UniProt P63096); assay: qHTS Assay for Inhibitors of RGS12 GoLoco Motif Activity (Green Fluorophore) (AID 879);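 note: 0% = labeled peptide with Gαi1 and full inhibition = labeled peptide alone without protein; negative values mean loss of peptide binding seen as reduced polarization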
Summary of the method: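 A drop in FITC polarization marked displacement of the FITC-tagged RGS12 GoLoco peptide (10 nM) from Gαi1 (50 nM). Compounds were incubated 10 min at room temperature in Tris pH 7.5 buffer containing 150 mM NaCl, 0.1 mM GDP and 0.05% NP40; unlabeled peptide titration served as control.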

[12] = target: Cytochrome P450 2D6 (Homo sapiens) (UniProt P10635); assay: qHTS Assay for Inhibitors and Substrates of Cytochrome P450 2D6 (AID 891); note: nearly all actives have a fitted effect of over 60% in size; note: potency is the fitted concentration of half-maximal effect
Summary of the method: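 Luminescent read-out of luciferin formed by 5 nM human CYP2D6 demethylating 30 uM Luciferin-ME EGE (Km level) over 60 min at room temperature after NADPH regeneration addition. Data normalized to full inhibition by 1.43 uM quinidine.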

[13] = target: Cytochrome P450 2C19 (Homo sapiens) (UniProt P33261); assay: qHTS Assay for Inhibitors and Substrates of Cytochrome P450 2C19 (AID 899); note: nearly all actives have a fitted effect of over 60% in size; note: potency is the fitted concentration of half-maximal effect
Summary of the method: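 Luminescent read-out of luciferin formed from Luciferin-H EGE (10uM, equal to KM). Enzyme 5nM in 50mM KPO4; compound added, 10 min at 37C, then NADPH regenerating system for 60 min at 37C. Full inhibition defined by 57uM ketoconazole.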

[14] = qHTS Assay for Identification of Small Molecule Agonists for Thrombopoietin (TPO) Signaling Pathway (AID 917); note: % is set by controls: 0 for no effect and ±100 for the full control effect
Summary of the method: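 Luciferase reporter (Glycoprotein IIb promoter) in IL-3-deprived Ba/F3 cells carrying human TPO receptor; compounds co-added with 26 pM TPO, incubated 24 h, 37 C. Steadylite luminescence measured after 10 min.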

[15] = target: Muscarinic acetylcholine receptor M1 (Rattus norvegicus) (UniProt P08482); assay: qHTS Assay for Antagonists of Acetylcholine Muscarinic M1 Receptor: Kinetic Measurement of Intracellular Calcium Response (AID 943); note: nearly all actives have a fitted effect of over 75% in size; note: potency is the fitted concentration of half-maximal effect
Summary of the method: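 Antagonism is measured as inhibition of the carbachol-evoked calcium rise in CHO cells transfected with rat M1. Cells are dye-loaded, exposed to compound for 10 min, then stimulated with 100 nM carbachol (EC80).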

[16] = target: Muscarinic acetylcholine receptor M1 (Rattus norvegicus) (UniProt P08482); assay: qHTS Assay for Antagonists of Acetylcholine Muscarinic M1 Receptor: Measurement of IP-One Response (AID 944); note: nearly all actives have a fitted effect of over 75% in size; note: potency is the fitted concentration of half-maximal effect
Summary of the method: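 Antagonist mode with rat M1 receptor transfected into CHO cells. Compound is added first for 10 min, carbachol at its EC80 follows for 30 min, and lysis reagents then allow TR-FRET detection of accumulated IP1.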

[17] = target: Pyruvate kinase (Leishmania mexicana) (UniProt Q27686); assay: qHTS Validation Assay for Inhibitors of Leishmania Mexicana Pyruvate Kinase (AID 945);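 note: 0% = DMSO only neutral control wells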
Summary of the method: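 Substrate mix (0.5 mM PEP, 0.1 mM ADP, 7 mM MgCl2, 50 mM KCl, pH 7.2 imidazole) received compound by pin tool, then 0.2 nM LmPYK E451W. After 1 h at room temperature, PKLight was added and luminescence measured.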

[18] = target: Cytochrome P450 2C9 (Homo sapiens) (UniProt P11712); assay: qHTS Assay for Inhibitors and Substrates of Cytochrome P450 2C9 (AID 883); note: nearly all actives have a fitted effect of over 60% in size; note: potency is the fitted concentration of half-maximal effect
Summary of the method: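 10nM CYP2C9 + 100uM Luciferin-H (=KM), 25mM KPO4; cpd 10 min 37C; NADPH regen, 60 min 37C; stop/detect with P450 Glo-Buffer 20 min; luminescence. Norm. to 57uM sulphaphenazole as full inhibition.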

[19] = qHTS Assay for Identification of Small Molecule Agonists for Hypoxia Response Element Signaling Pathway (AID 914; active = well fitted activation curve with a large enough effect in the signal ratio, with a control signal flat, not every such curve was filed as active; the % refers to the signal ratio; note: % of control where 0% means no effect); conditions: ME-180 HRE-bla reporter, beta-lactamase ratio, CoCl2, 17 h; active compounds read high
Summary of the method: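 Read-out: CCF4 FRET ratio of 460nm to 530nm emission (excitation 405nm) after 2.5 hours at room temperature, taken from HRE-bla ME-180 cells that had been exposed to compound and EC50 CoCl2 for 17 hours.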

[20] = qHTS Assay for Identification of Small Molecule Antagonists for NFkB Signaling Pathway (AID 895; active = well fitted inhibition curve with a large enough effect in the signal ratio, with a control signal flat, not every such curve was filed as active; the % refers to the signal ratio; note: % is set by controls: 0 for no effect and ±100 for the full control effect)
Summary of the method: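 ME-180 NFkB-bla cells (beta-lactamase under NFkB response element), plated overnight, treated with compound then 10 pM TNF alpha (about EC50) for 5 hrs at 37 C. LiveBLAzer FRET read at 460/530 nm emission, 405 nm excitation.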

Cytochrome P450 2D6 (Homo sapiens), sequence (P10635 whole entry, looked up): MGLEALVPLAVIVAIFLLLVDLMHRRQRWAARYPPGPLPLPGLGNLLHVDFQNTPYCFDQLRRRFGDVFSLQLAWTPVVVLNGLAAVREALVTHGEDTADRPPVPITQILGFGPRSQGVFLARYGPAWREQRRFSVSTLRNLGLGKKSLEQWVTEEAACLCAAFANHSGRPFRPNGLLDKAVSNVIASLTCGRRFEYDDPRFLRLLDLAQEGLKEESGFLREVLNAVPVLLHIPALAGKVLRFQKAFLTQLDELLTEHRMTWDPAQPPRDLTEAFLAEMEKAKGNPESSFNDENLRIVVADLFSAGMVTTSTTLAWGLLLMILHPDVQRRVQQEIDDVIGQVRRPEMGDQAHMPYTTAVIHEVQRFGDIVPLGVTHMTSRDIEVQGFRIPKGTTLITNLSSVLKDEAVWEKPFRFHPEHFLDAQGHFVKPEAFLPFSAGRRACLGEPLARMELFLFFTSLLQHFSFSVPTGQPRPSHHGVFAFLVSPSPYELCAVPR
Cytochrome P450 2C19 (Homo sapiens), sequence (P33261 whole entry, looked up): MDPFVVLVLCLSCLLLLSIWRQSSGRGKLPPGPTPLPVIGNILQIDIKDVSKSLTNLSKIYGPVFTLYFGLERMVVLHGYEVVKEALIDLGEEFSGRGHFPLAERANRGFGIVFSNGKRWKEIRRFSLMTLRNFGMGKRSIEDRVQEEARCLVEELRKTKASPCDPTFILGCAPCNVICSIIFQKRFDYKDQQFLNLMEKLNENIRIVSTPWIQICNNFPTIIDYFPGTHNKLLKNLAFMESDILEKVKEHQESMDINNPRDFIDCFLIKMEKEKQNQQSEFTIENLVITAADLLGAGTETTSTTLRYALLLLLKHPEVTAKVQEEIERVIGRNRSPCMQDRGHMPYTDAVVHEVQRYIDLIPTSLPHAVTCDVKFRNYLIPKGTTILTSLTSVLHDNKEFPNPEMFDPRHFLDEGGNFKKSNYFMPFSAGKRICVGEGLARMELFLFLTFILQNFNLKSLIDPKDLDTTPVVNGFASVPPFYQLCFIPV
Pyruvate kinase (Leishmania mexicana), sequence (Q27686 2-499 E452W): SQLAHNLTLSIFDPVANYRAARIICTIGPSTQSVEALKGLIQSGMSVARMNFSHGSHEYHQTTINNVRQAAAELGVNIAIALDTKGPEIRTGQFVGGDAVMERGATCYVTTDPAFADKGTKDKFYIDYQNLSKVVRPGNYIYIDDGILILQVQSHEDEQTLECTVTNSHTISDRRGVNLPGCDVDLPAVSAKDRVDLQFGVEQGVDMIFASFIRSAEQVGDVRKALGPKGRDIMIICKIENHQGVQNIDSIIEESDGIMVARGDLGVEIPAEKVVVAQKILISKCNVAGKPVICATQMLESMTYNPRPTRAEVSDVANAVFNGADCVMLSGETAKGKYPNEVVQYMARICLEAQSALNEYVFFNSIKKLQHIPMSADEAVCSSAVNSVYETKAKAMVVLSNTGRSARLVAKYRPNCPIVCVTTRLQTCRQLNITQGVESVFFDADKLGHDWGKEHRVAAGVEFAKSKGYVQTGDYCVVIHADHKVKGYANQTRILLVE
Cytochrome P450 2C9 (Homo sapiens), sequence (P11712 whole entry, looked up): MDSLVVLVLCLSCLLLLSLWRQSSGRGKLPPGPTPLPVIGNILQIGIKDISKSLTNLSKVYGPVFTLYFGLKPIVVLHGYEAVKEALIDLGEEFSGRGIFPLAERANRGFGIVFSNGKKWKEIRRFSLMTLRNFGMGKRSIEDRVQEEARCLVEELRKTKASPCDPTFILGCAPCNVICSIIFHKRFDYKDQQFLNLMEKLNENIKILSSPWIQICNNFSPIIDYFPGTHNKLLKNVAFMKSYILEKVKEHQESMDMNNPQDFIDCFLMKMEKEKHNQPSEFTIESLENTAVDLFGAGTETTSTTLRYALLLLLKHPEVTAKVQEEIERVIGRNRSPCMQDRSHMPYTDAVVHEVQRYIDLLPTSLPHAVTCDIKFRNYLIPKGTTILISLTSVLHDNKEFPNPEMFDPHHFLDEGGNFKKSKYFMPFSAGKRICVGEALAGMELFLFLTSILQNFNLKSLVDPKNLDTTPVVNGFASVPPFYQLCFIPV
Guanine nucleotide-binding protein G(i) subunit alpha-1 (Homo sapiens), sequence (P63096 whole entry, looked up): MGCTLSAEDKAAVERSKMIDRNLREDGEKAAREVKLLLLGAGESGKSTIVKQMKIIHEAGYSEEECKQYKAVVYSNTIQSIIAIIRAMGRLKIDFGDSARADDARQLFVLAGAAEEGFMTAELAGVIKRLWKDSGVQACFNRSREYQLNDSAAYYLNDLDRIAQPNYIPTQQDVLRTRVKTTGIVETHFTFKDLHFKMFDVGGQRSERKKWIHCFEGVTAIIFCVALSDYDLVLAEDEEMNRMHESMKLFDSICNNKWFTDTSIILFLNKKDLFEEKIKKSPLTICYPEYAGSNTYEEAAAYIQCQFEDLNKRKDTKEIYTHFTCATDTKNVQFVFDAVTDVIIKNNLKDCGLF
Muscarinic acetylcholine receptor M1 (Rattus norvegicus), sequence (P08482 whole entry, looked up): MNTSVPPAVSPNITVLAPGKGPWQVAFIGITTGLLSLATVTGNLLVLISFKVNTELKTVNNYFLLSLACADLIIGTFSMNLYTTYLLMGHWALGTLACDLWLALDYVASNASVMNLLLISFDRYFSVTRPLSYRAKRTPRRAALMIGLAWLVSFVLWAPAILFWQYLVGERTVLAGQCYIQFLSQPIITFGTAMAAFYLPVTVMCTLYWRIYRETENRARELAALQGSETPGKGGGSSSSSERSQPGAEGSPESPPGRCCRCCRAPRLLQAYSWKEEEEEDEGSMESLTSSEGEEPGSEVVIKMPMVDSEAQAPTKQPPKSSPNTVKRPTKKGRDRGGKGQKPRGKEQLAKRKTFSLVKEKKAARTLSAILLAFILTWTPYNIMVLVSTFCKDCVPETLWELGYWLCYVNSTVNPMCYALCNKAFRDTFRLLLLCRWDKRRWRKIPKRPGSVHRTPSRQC
Cytochrome P450 3A4 (Homo sapiens), sequence (P08684 whole entry, looked up): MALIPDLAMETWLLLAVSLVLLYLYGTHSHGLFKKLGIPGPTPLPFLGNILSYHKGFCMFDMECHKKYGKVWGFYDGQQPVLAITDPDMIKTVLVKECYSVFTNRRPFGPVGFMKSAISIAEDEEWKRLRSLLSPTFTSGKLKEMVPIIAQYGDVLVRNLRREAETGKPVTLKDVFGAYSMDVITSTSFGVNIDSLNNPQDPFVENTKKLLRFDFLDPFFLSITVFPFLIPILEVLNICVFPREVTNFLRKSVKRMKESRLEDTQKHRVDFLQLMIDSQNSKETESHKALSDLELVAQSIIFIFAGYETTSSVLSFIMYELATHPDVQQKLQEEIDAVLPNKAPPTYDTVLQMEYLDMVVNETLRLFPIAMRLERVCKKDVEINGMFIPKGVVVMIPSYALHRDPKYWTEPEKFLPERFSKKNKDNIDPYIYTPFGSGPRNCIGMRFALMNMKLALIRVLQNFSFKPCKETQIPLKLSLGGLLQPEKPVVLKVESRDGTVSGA

CN(C)C(=S)SSC(=S)N(C)C
active: Potency [4] 15.8 µM | Potency [7] 0.158 µM | Potency [9] 0.794 µM | Potency [10] 39.8 µM
inactive: outcome [1] | outcome [2] | outcome [3] | Potency [5] | outcome [6] | outcome [8]

O=C(CCl)c1ccc(Cl)cc1Cl
active: Potency [7] 3.98 µM | Potency [9] 10 µM | Potency [10] 12.6 µM
inactive: outcome [1] | outcome [2] | outcome [3] | Potency [4]

O=C(O)c1nn(Cc2ccc(Cl)cc2Cl)c2ccccc12
inactive: outcome [11] | Potency [12] | Potency [13] | outcome [14] | Potency [15] | Potency [16] | outcome [17]

CNC(=O)Oc1cccc2ccccc12
inactive: outcome [1] | outcome [2] | outcome [3] | Potency [4] | Potency [7] | Potency [9] | Potency [10]

COP(=O)(OC)OC=C(Cl)Cl
inactive: outcome [1] | outcome [2] | outcome [3] | Potency [7] | Potency [9] | Potency [10]

CN1[C@@H]2CC[C@H]1CC(OC(=O)c1cc(Cl)cc(Cl)c1)C2 (some centres not stated)
active: Potency [12] 100 nM and 7.9 nM | Potency [15] 3.16 µM | Potency [16] 3.98 µM
inactive: outcome [11] | Potency [18] | Potency [4] | Potency [13] | activation [19] 16.3% | outcome [14] | outcome [17]

c1ccc2nc(N3CCNCC3)ccc2c1
inactive: outcome [11] | Potency [18] | Potency [5] | outcome [6] | activation [19] -4.77% | outcome [14] | outcome [8] | outcome [17]

COc1ccc(C(=O)N2CCCC2=O)cc1
inactive: outcome [11] | outcome [6] | outcome [14] | outcome [8] | outcome [17]

CCC(=O)O[C@H]1CC[C@H]2[C@@H]3CCC4=CC(=O)CC[C@]4(C)[C@H]3CC[C@]12C
inactive: Potency [4]

Oc1ccc2[nH]cc(CCCCN3CC=C(c4ccccc4)CC3)c2c1
inactive: Potency [4]
active: Potency [5] 3.98 µM

NC(=O)CN1CCCC1=O
inactive: outcome [11] | Potency [4] | outcome [6] | outcome [14] | outcome [8] | outcome [17]

COC(=O)C1=CCCN(C)C1
inactive: outcome [11] | Potency [4] | outcome [20] | outcome [6] | outcome [14] | outcome [8] | outcome [17]

CCCCCCCCC(=O)NCc1ccc(O)c(OC)c1
active: Potency [18] 3.16 µM
inactive: outcome [11] | Potency [5] | outcome [20] | outcome [6] | outcome [14] | outcome [8] | Potency [15] | outcome [17]

CN1CCc2cc(Cl)c(O)cc2[C@H]2c3ccccc3CC[C@@H]21
inactive: Potency [4]

C[C@@H]1C[C@@H]([C@H](O)CC2CC(=O)NC(=O)C2)C(=O)[C@@H](C)C1
inactive: outcome [1] | outcome [3] | Potency [9] | Potency [10]
active: Potency [7] 1.26 µM and 1.58 µM

Oc1c(Br)cc(Br)cc1Br
inactive: outcome [1] | outcome [2] | outcome [3] | Potency [4] | Potency [7] | Potency [9] | Potency [10]
active: Potency [5] 15.8 µM

CCCCCCCCCCCC[N+](C)(C)CCOc1ccccc1
active: Potency [7] 31.6 µM | Potency [10] 25.1 µM
inactive: outcome [1] | outcome [3]

Oc1ccc(Cl)cc1Sc1cc(Cl)ccc1O
active: Potency [18] 0.398 µM | Potency [13] 0.0794 µM

C[C@H](N)[C@H](O)c1ccc(O)c(O)c1
inactive: outcome [11] | Potency [15] | Potency [16] | outcome [17]

CC[n+]1c(-c2ccccc2)c2cc(N)ccc2c2ccc(N)cc21
inactive: outcome [1] | outcome [3] | Potency [5] | outcome [6] | outcome [8]
active: Potency [7] 7.94 µM | Potency [9] 39.8 µM | Potency [10] 25.1 µM

CCCC(C)C1(CC)C(=O)N=C(S)NC1=O (configuration not stated)
inactive: outcome [6] | outcome [8]

CCNc1nc(Cl)nc(NCC)n1
inactive: Potency [4] | outcome [6] | outcome [8]

Clc1ccc(CSC(Cn2ccnc2)c2ccc(Cl)cc2Cl)cc1 (configuration not stated)
inactive: Potency [5] | outcome [6] | outcome [8]

NC(N)=NCCC[C@H](N)C(=O)O
inactive: Potency [13]

Clc1ccc(C(OCCN2CCCCC2)c2ccccc2)cc1 (configuration not stated)
inactive: Potency [5] | outcome [6] | outcome [8]

CC(C)[N+](C)(CCC(C(N)=O)(c1ccccc1)c1ccccc1)C(C)C
active: Potency [12] 3.98 µM
inactive: Potency [4] | outcome [6] | outcome [8]

CCCCN(CCCC)CCC(O)c1cc2c(Cl)cc(Cl)cc2c2cc(C(F)(F)F)ccc12 (configuration not stated)
active: Potency [12] 3.98 µM
inactive: Potency [5]

COC(=O)C1=C(C)NC(C)=C(C(=O)OC)C1c1ccccc1[N+](=O)[O-]
active: Potency [9] 50.1 µM

Cc1ccc(N=CN(C)C=Nc2ccc(C)cc2C)c(C)c1
inactive: outcome [6] | outcome [8]

Cc1cc(C(C)(C)C)cc(C)c1CC1=NCCN1
active: Potency [15] 5.62 µM | Potency [16] 10 µM

CN(C)C(=O)Oc1cc(OC(=O)N(C)C)cc(C(O)CNC(C)(C)C)c1 (configuration not stated)
inactive: Potency [4] | outcome [6] | outcome [8]

CN(C)CC/C=C1\c2ccccc2Sc2ccc(Cl)cc21
active: Potency [12] 2.51 µM

CCCCCCCCCCCCCCCC[n+]1ccccc1
inactive: Potency [4] | outcome [6] | outcome [8]

c1ccc(-c2ccc(C(c3ccccc3)n3ccnc3)cc2)cc1 (configuration not stated)
inactive: Potency [5]

CC(=O)c1ccc2c(c1)N(CCCN(C)C)c1ccccc1S2
active: Potency [12] 2.51 µM

O=C(CCCN1CCC(n2c(=O)[nH]c3ccccc32)CC1)c1ccc(F)cc1
active: Potency [12] 6.31 µM

O=C1NCN(c2ccccc2)C12CCN(CCCOc1ccc(F)cc1)CC2
active: Potency [12] 0.158 µM

Oc1ccc(Cl)cc1Cc1cc(Cl)ccc1O
inactive: Potency [5]

O=C(NC(=O)c1c(F)cccc1F)Nc1cc(Cl)c(OC(F)(F)C(F)C(F)(F)F)cc1Cl (configuration not stated)
inactive: Potency [4] | outcome [6] | outcome [8]

Clc1ccc(CO/N=C(\Cn2ccnc2)c2ccc(Cl)cc2Cl)c(Cl)c1
inactive: Potency [5] | outcome [6] | outcome [8]

N#Cc1nn(-c2c(Cl)cc(C(F)(F)F)cc2Cl)c(N)c1S(=O)C(F)(F)F (configuration not stated)
inactive: Potency [5] | outcome [6] | outcome [8]

From PubChem BioAssay (NCATS)
